Data reported in PubChem BioAssay (Tox21).
Inconclusive results are not listed. Unmarked numbers belong to inactive results. Calls of active or inactive are those of the source. Calls follow the shape of the dose curve; as a rule, active = well fitted cell-killing curve with a large enough effect in the repeat runs; inconclusive = weak or mixed curves; inactive = flat fitted curve, though single readings scatter.

Experiment: qHTS assay to identify small molecule antagonists of the estrogen related receptor (ERR) signaling pathway - cell viability counter screen (AID 1224818)
Conditions: ERR reporter cell line viability counter screen; series mostly up to 46.1 µM; viability change, negative = cytotoxic: at the top concentration
Source text: National Center for Advancing Translational Sciences [NCATS]
NIH Chemical Genomics Center [NCGC]
U.S. Environmental Protection Agency [EPA]
National Institutes of Environmental Health Sciences [NIEHS]
National Toxicology Program [NTP]
U.S. Food and Drug Administration [FDA]
Estrogen related receptors (ERRs), the first orphan nuclear receptors discovered, play an important role in the control of cellular energy metabolism. ERRs are required for high-energy production in response to the environmental challenges. ERR-alpha was also identified as an adverse marker for breast cancer progression; ERR-alpha-positive tumors have a poor prognosis. To screen and to identify environmental compounds that perturb the ERR signaling pathways could provide valuable information for potential therapeutic or preventive measures in the treatment of metabolic disease. To differentiate true ERR antagonists or agonist from cytotoxic substances, the assay is multiplexed with cell viability assay.
Tox21 Assay Protocol Summary:
The ERR cells were dispensed at 2,000 cells/5 ul/well in 1536-well white plates using a Multidrop dispenser. After the assay plates were incubated at a 37 C/5% CO2 incubator for 6 hours, 23 nL of compounds dissolved in DMSO, positive and negative controls or DMSO only was transferred to the assay plate by a pin tool. The plates were incubated at 37 C for 17.5 hours. 1 ul/well of CellTiter-Fluor reagent was added into the assay plates using a Flying Reagent Dispenser. After 30 min incubation at 37 C/5% CO2, the fluorescence intensity in the plates was measured using a ViewLux plate reader.
% is scaled to controls: 0 for no effect and ±100 for the full control effect; potency is read from the fitted curve at half-maximal effect.

| Compound | viability change, negative = cytotoxic | Potency |
| --- | --- | --- |
| NC(N)=NC(=O)Cc1c(Cl)cccc1Cl | -8.27% |  |
| c1ccc2c(c1)CCCC2C1=NCCN1 (stereo not given) | -6.57% |  |
| c1cnc2cc3c(cc2n1)C1CNCC3C1 | 16.7% |  |
| Cc1c(O)cccc1C(=O)N[C@@H](CSc1ccccc1)[C@H](O)CN1C[C@H]2CCCC[C@H]2C[C@H]1C(=O)NC(C)(C)C |  | 10.6 µM (active) |
| CCn1cc(C(=O)O)c(=O)c2cc(F)c(N3CCNC(C)C3)c(F)c21 (stereo not given) | -6.89% |  |
| NC(=Nc1ccccc1)Nc1ccccc1 | 0.356% [at 92.2 µM] |  |
| CCCNC(C)C(=O)Nc1ccccc1C (stereo not given) | 7.67% |  |
| COc1nc(C)nc(Cl)c1NC1=NCCN1 | 7.54% |  |
| Cc1scc2c1N(C(=O)CN1CCN(C)CC1)c1ccccc1NC2=O | -0.775% |  |
| O=C1CC2(CCCC2)CC(=O)N1CCCCN1CCN(c2ncccn2)CC1 | 10.3% |  |
| CC1COc2c(N3CCN(C)CC3)c(F)cc3c(=O)c(C(=O)O)cn1c23 (stereo not given) | 0.0332% |  |
| NC12CC3CC(CC(C3)C1)C2 | 12.8% |  |
| C1COC(NC(C2CC2)C2CC2)=N1 | -1.3% |  |
| N[C@@H]1CONC1=O | 2.58% |  |
| COc1ccc(CCN(C)CCCC(C#N)(c2ccc(OC)c(OC)c2)C(C)C)cc1OC (stereo not given) | -16.2% |  |
| CCN1CCCC1CNC(=O)c1cc(S(=O)(=O)CC)c(N)cc1OC (stereo not given) | 7.92% |  |
| CC(C)C(=O)c1c(C(C)C)nn2ccccc12 | 3.48% |  |
| CC(C(O)c1ccc(O)cc1)N1CCC(Cc2ccccc2)CC1 (stereo not given) | 1.25% |  |

| Compound | viability change, negative = cytotoxic | Potency |
| --- | --- | --- |
| Clc1ccc2c(c1)C(N1CCNCC1)=Nc1ccccc1O2 | -13.8% |  |
| NCCCCCC(=O)O | 0.105% |  |
| CC(N)=O | 8.94% |  |
| NNCCc1ccccc1 | 6.78% |  |
| [Cl][In]([Cl])[Cl] | -4.54% [at 92.2 µM] |  |
| O=C(O)CP(=O)(O)O | 9.48% |  |
| COC(=O)[C@H]1[C@H]2C[C@@H]3c4[nH]c5cc(OC)ccc5c4CCN3C[C@H]2C[C@@H](OC(=O)c2cc(OC)c(OC)c(OC)c2)[C@@H]1OC | -5.04% |  |
| CC(=O)OCC1=C(C(=O)O)N2C(=O)[C@@H](NC(=O)Cc3cccs3)[C@H]2SC1 | 15.9% |  |
| NC(N)=Nc1nc(CSCC/C(N)=N/S(N)(=O)=O)cs1 | 7.28% |  |
| CC(C)(C)NCC(O)c1cc(O)cc(O)c1 (stereo not given) | 14.9% |  |
| CC(=O)N[C@@H](CS)C(=O)O | 0.304% |  |
| CNC1(C)C2CCC(C2)C1(C)C (stereo not given) | 1.2% |  |
| NCCO | 1.72% [at 92.2 µM] |  |
| Cc1ccc(-c2cc(C(F)(F)F)nn2-c2ccc(S(N)(=O)=O)cc2)cc1 | -10.8% |  |
| O=C1NCC2(CCN(CCc3ccccc3)CC2)O1 | 12.8% |  |
| NC(Cc1ccc(Cl)cc1)C(=O)O (stereo not given) | 13.2% |  |
| CNCCC(Oc1ccc(C(F)(F)F)cc1)c1ccccc1 (stereo not given) | 0.977% |  |
